Vif inh: inhibitors of HIV Vif; HEK293T cells, Vif self-association by quenched fluorescence, imaging, 24 h; inhibition, % at 7.49 µM; AID 602346; actives 0.35% (n = 340,000); in the data active = inhibition above about 50%, passing the limit was not always enough
FGF22 binding: FGF22 (human) thermal shift binding. Q9HCT0. actives 1.5% (n = 340,000). activity (Tm shift, normalised), % at 9.99 µM. recombinant FGF22 thermal shift, SYPRO orange fluorescence; percent of sucrose octasulfate shift, DMSO zero;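 active = mean Tm shift, scaled 0 neutral to 100 positive control, at about 1.3% or above, every replicate too, limit read from the data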
Target sequence (Q9HCT0 whole entry, looked up): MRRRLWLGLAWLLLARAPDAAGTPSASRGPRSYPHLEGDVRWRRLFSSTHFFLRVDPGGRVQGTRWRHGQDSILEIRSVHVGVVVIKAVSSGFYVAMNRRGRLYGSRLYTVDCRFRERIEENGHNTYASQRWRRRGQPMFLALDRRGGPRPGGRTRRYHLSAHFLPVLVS
F508del corr: CFTR F508del correction in bronchial cells | CFBE cells, YFP halide quenching; stimulated with forskolin plus potentiator P3; % fluorescence drop versus neutral controls | activity (quench increase), % at 7.58 µM | actives 0.36% (n = 350,000);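 active = mean added fluorescence quench of at least 8% versus neutral control, with both replicates also reaching 8%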;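 note: cells transiently co-express mutant CFTR-F508del with the halide-sensitive YFP; corrector assay measuring rescue of mutant channel to the surface after 24 h compound exposure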
Large screens that a line does not name were inactive. Shown are actives, neighbours in structure and some others; about 1.7% of the full set was active somewhere.

CCOC(=O)c1cc(-c2ccc3c(c2)OCCO3)n[nH]1	none
C[C@@H]1CN([C@H](C)CO)C(=O)c2cccc(NS(=O)(=O)c3cn(C)cn3)c2O[C@H]1CN(C)S(=O)(=O)c1cn(C)cn1	none (no result: Vif inh)
CC(On1nnc2ccccc21)C(=O)N1CCN(Cc2ccccc2)CC1 (configuration not stated)	FGF22 binding 43.5
Cc1noc(C)c1NC(=O)N[C@@H]1CC[C@@H](CCNC(=O)C2CC2)O[C@H]1CO	none (no result: Vif inh)
C=CCn1c(C)cc(C2=NNC(=Nc3ccc(C)cc3)SC2)c1C	FGF22 binding 43 (no result: F508del corr)
c1ccc(-c2cc(-c3cc(-c4ccccc4)on3)no2)cc1	FGF22 binding 43
CCc1ccc(-c2cc(C(=O)NCc3ccccn3)c3ccccc3n2)cc1	none (no result: FGF22 binding, F508del corr)
COc1ccc(S(=O)(=O)Nc2ccc3c(c2)C(=O)N([C@H](C)CO)C[C@@H](C)[C@H](CN(C)Cc2ccc(C(=O)O)cc2)OCCCC[C@@H](C)O3)cc1	none (no result: Vif inh, FGF22 binding)
CCc1nc(NC(=O)NS(=O)(=O)c2ccccc2C(=O)OC)nc(OC)n1	FGF22 binding 42.9
COc1cccc(-c2cc(=O)c3cc(NC(=O)c4ccc(Cl)cc4)ccc3[nH]2)c1	none
CSc1ccc(CN2CCN(Cc3ccccc3)C(CCO)C2)cc1 (configuration not stated)	FGF22 binding 43.0
COCC(=O)Nc1ccc2c(c1)C(=O)N(C)C[C@H](OC)[C@H](C)CN(Cc1ccccn1)[C@H](C)CO2	none (no result: Vif inh)
Cc1ccc(S(=O)(=O)N(C)C[C@H]2Oc3ccc(NC(=O)NC4CCCCC4)cc3CC(=O)N([C@H](C)CO)C[C@@H]2C)cc1	none (no result: Vif inh)
Cn1cnc(S(=O)(=O)N2C[C@@H](O)COC[C@H]3O[C@H](CC(=O)NCc4ccc(F)cc4)CC[C@@H]32)c1	none (no result: Vif inh)
CO/N=C/C(C(C)=O)C(=O)Nc1ccc(Cl)cc1Cl (configuration not stated)	FGF22 binding 43.1
COc1ccc(C(=O)Nc2nc3cc4c(cc3s2)OCCO4)c(OC)c1	Vif inh 78.5
C[C@@H]1CCCCO[C@@H](CN(C)Cc2ccc(Cl)c(Cl)c2)[C@@H](C)CN([C@H](C)CO)C(=O)c2cc(NC(=O)NC3CCCCC3)ccc2O1	none (no result: Vif inh)
Cc1cccc(NC(=O)c2cccc(NC(=O)c3ccco3)c2)c1	none
CCNC(=O)C[C@@H]1CC[C@H]2[C@@H](COC[C@@H](O)CN2C(=O)C2CCOCC2)O1	none (no result: Vif inh)
COc1ccccc1N1CCN(C(=O)c2ccc(-c3ccc(Cl)cc3)o2)CC1	F508del corr 9.4
CC(=O)N(C)C[C@H]1Oc2cc(C#CC(C)(C)O)ccc2S(=O)(=O)N([C@H](C)CO)C[C@@H]1C	none (no result: Vif inh)
Cc1cc(C)c(S(N)(=O)=O)c(C)c1N(C)S(=O)(=O)c1ccccc1	none
CN1CCN(C(=O)/C(=C\c2cccs2)NC(=O)c2ccccc2)CC1	FGF22 binding 27
c1coc(-c2nc3ccccc3s2)c1	F508del corr 11.3
CCOC(=O)c1ccc2nc(Nc3nc4ccc(F)cc4s3)sc2c1	none (no result: F508del corr)
C/C=C/c1ccc2c(c1)O[C@@H](CN(C)C(=O)c1cnccn1)[C@@H](C)CN([C@H](C)CO)S2(=O)=O	none (no result: Vif inh)
CCCC(C)C(=O)Nc1ccc(Cl)cc1Cl (configuration not stated)	none (no result: FGF22 binding, F508del corr)
C[C@@H]1CN([C@H](C)CO)C(=O)CCCn2cc(nn2)CO[C@@H]1CN(C)Cc1ccc2c(c1)OCCO2	none (no result: Vif inh)
C[C@H](CO)N1C[C@H](C)[C@@H](CN(C)CC2CC2)Oc2c(NS(=O)(=O)c3cn(C)cn3)cccc2C1=O	none (no result: Vif inh)
COc1ccc(CN(C)C[C@@H]2Oc3c(NC(=O)NC4CCCCC4)cccc3C(=O)N([C@H](C)CO)C[C@@H]2C)cc1	none (no result: Vif inh)
COc1cccc(C(=O)Nc2ccc(NC(=O)c3ccco3)c(Cl)c2)c1	none
O=C(N[C@@H]1CC[C@@H](CCNS(=O)(=O)c2ccccc2)O[C@@H]1CO)c1cnccn1	none (no result: Vif inh)
CCOC(=O)Cn1cnc2c(nnn2-c2ccccc2)c1=O	none (no result: FGF22 binding, F508del corr)
COc1ccc(S(=O)(=O)N(C)C[C@@H]2Oc3c(NC(=O)c4ccc(-c5nccs5)cc4)cccc3C(=O)N([C@H](C)CO)C[C@H]2C)cc1	none (no result: Vif inh)
C[C@@H]1CCCCO[C@H](CN(C)C(=O)Nc2ccc3c(c2)OCO3)[C@H](C)CN([C@H](C)CO)C(=O)c2cc(NC(=O)c3ccncc3)ccc2O1	none (no result: Vif inh)
C[C@@H]1CN([C@H](C)CO)C(=O)c2cc(NC(=O)NC3CCCCC3)ccc2O[C@@H](C)CCCCO[C@H]1CN(C)Cc1ccc(C(F)(F)F)cc1	none (no result: Vif inh)
Cc1ccc(C)c(-n2c(SCC(=O)N3CCC(C(=O)O)CC3)nnc2-c2cccc(Cl)c2)c1	FGF22 binding 44
Cc1c(-n2c(SCC(=O)NC(C)C(C)C)nc3ccccc3c2=O)c(=O)n(-c2ccccc2)n1C (configuration not stated)	FGF22 binding 43
COc1cc(-c2noc(C)c2C#CCO)cc(OC)c1OC	none
CS(=O)(=O)c1ccc(Cl)c(NC(=O)Cc2c(Cl)cccc2Cl)c1	none
CN1CCN(/N=C/c2ccc(-c3ccccc3)cc2)CC1	none
COc1cc(/C=N/N(C)C)ccc1OC(=O)c1ccco1	none
Cc1ccc(-c2csc(Nc3ccccn3)n2)cc1	F508del corr 8.7
CS(=O)(=O)c1ccc(Cl)c(NC(=O)CCc2ccccc2)c1	FGF22 binding 43.4
Cc1cc(/C=N/N2CCN(C)CC2)c(C)n1-c1ccccc1F	FGF22 binding 43.8
O=C(c1ccc(CN2CCOCC2)cc1)N1CCN(Cc2ccccc2)CC1	none (no result: FGF22 binding, F508del corr)
COc1ccc(S(=O)(=O)Nc2ccc3c(c2)OC[C@H](C)NC[C@@H](C)[C@H](OC)CN(C)C3=O)cc1	none (no result: Vif inh)
CCOc1ccccc1Cn1c(=O)sc2ccccc21	FGF22 binding 43.1
COc1cc(NC(=O)C/C(C)=N/NC(=O)Cc2ccc(Cl)cc2)c(OC)cc1Cl	Vif inh 73 (no result: FGF22 binding, F508del corr)
CCOc1ccc(OCCn2nnc3ccccc3c2=O)cc1	FGF22 binding 44
O=C(OCc1nc2ccccc2s1)c1cccs1	none (no result: FGF22 binding, F508del corr)
CC(C)NC(=O)N1[C@H](C#N)[C@@H](c2ccccc2-c2ccc(F)cc2)[C@@H]1CO	none (no result: Vif inh)
Cc1noc(C)c1S(=O)(=O)Nc1ccc2c(c1)CC(=O)N([C@H](C)CO)C[C@@H](C)[C@@H](CN(C)Cc1ccccc1)O2	none (no result: Vif inh)
CCOP(=O)(O)c1ccccc1OCCOc1ccccc1P(=O)(O)OCC	none (no result: FGF22 binding, F508del corr)
CCN(CC)c1ccc(/C=N/NC(=O)c2cnccn2)cc1	F508del corr 11
C[C@@H]1CCCCO[C@@H](CN(C)C(=O)CCC(F)(F)F)[C@H](C)CN([C@H](C)CO)C(=O)c2cc(NC(=O)c3ccncc3)ccc2O1	none (no result: Vif inh)
COc1ccccc1NC(=O)N1CC(=O)N2[C@H](C1)[C@H](c1ccc(-c3ccc(C)cc3)cc1)[C@@H]2CO	none (no result: Vif inh, FGF22 binding)
CC(=O)N[C@@H]1CC[C@@H](CCNC(=O)C2CCCCC2)O[C@H]1CO	none (no result: Vif inh, FGF22 binding)
C[C@H]1CN([C@@H](C)CO)C(=O)Cc2cc(NC(=O)c3ccncc3)ccc2O[C@@H]1CN(C)S(C)(=O)=O	none (no result: Vif inh, FGF22 binding)
CCCCOc1ncnc2c1[nH]c1ccc(OCC)cc12	none (no result: FGF22 binding, F508del corr)
C=CCOc1cccc(CNCCCN2CCOCC2)c1	FGF22 binding 44
Cc1ccccc1Nc1nnc(SCc2cc([N+](=O)[O-])cc3c2OCOC3)s1	none
CCC(=O)N1CC2(C1)[C@@H](c1ccccc1)[C@@H](CO)N2S(=O)(=O)Cc1ccccc1	none (no result: Vif inh)
O=C(N[C@H]1CC[C@H](CCNC(=O)C2CCOCC2)O[C@@H]1CO)c1ccccn1	none (no result: Vif inh)
CCOC(=O)[C@]12CCC=C1N(Cc1ccco1)C(=O)[C@H](CC(=O)NCc1ccc(C)o1)C2	FGF22 binding 43 (no result: Vif inh)
O=C1CSCN1c1cc(Cl)ccc1Cl	none
